Data reported in PubChem BioAssay AID1984 (Sanford-Burnham Center for Chemical Genomics, 2009).
Among all 290,000 compounds or so, about 35 (0.01%) were called active. The full list was thinned out, with actives kept by preference. Values without a mark were called inactive.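 The calls were made as follows: active = EGFP signal decrease of at least 30% at 10 µM or well 3 SD below plate mean, unless failing retest; inactive = the rest, including hits failing retest or dose response.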

These compounds were tested against p/CIP-EGFP fusion (nuclear receptor coactivator 3, mouse) (UniProt Q05BA5) (assay: p/CIP-EGFP fusion destabilizers, primary screen, fluorescence, F442A cells (AID 1984)). Details: 16 h, at 10 µM, stronger effect = higher value.
p/CIP-EGFP fusion (nuclear receptor coactivator 3, mouse), sequence (Q05BA5 1-1403): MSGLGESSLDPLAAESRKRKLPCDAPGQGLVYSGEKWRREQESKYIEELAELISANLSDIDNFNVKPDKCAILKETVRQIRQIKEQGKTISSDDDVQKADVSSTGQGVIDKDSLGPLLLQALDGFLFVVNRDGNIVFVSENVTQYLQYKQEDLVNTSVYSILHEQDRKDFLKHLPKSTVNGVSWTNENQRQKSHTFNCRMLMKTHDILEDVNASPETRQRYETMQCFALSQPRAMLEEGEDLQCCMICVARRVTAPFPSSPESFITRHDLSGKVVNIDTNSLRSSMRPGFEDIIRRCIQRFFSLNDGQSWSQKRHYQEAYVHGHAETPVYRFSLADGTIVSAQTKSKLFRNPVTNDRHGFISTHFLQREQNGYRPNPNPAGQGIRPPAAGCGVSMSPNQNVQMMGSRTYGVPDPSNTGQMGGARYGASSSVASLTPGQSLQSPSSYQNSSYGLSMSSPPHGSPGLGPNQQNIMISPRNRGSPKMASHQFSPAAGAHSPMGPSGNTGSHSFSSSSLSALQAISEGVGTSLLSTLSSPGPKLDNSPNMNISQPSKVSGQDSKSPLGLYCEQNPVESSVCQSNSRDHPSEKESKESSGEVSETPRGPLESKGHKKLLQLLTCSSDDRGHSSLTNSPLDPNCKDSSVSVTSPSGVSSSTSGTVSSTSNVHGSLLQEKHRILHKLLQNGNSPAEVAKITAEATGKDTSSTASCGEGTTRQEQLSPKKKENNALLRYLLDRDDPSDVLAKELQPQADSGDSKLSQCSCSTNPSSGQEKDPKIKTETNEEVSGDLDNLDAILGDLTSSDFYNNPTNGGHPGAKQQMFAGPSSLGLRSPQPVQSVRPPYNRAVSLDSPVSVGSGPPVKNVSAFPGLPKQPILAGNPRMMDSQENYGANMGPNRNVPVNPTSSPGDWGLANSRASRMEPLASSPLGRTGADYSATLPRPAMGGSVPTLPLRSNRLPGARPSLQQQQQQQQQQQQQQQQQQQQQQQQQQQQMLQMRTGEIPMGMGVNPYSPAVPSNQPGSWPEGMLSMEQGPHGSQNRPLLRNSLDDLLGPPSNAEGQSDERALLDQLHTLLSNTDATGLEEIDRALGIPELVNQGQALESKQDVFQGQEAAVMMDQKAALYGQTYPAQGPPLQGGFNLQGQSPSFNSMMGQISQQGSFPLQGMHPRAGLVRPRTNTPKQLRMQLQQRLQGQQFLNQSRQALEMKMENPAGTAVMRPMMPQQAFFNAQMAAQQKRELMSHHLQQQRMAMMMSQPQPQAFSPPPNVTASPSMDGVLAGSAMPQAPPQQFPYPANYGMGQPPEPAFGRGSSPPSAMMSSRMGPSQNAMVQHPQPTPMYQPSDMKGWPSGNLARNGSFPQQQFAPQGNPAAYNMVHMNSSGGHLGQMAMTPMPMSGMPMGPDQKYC
With `CC(NCCc1ccc(S(N)(=O)=O)cc1)C(=O)NCc1ccccc1` (stereo unspecified) the decrease of EGFP signal was -40%.
Compound `O=S(=O)(NC1CC2CCC1C2)c1ccc(Cl)cc1` (stereo unspecified) has a decrease of EGFP signal of -15.4%.
In the case of `COc1ccccc1NC(=S)N1CCN(c2ccc(F)cc2)CC1`, the decrease of EGFP signal is reported as -2%.
For `CCCOc1ccc(Cc2c(O)nc(N)[nH]c2=O)cc1C`, the decrease of EGFP signal was -10.4%.
For `CC1(C)CCSC(/C=C/c2ccccc2)=N1`, the decrease of EGFP signal was -5.5%.
For `CSc1ccc(/C=C/C(=O)NC23CC4CC(CC(C4)C2)C3)cc1`, the decrease of EGFP signal was 0.4%.
`COCc1c(C(=O)N/N=C(\C)c2ccncc2)nnn1-c1nonc1N` showed a decrease of EGFP signal of 1.8%.
`O=S(=O)([N-]c1nc2ccccc2nc1-[n+]1ccc(Cc2ccccc2)cc1)c1ccc(Br)s1` was tested, and the decrease of EGFP signal was -27.8%.
In the case of `CCCc1cc(C(=O)N2CCCC(CO)(CCCc3ccccc3)C2)n(C)n1` (stereo unspecified), the decrease of EGFP signal is reported as -7.2%.
For `COc1ccc2[nH]c(C(=O)N/N=C/c3cc(OC)c(OC)c(OC)c3)cc2c1`, the decrease of EGFP signal was -8.7%.
With `Cc1ccc(NS(=O)(=O)c2cc3c(cc2C)NC(=O)CO3)cc1` the decrease of EGFP signal was -4.5%.
With `CCOCCc1nn2c(=O)cc(CSCC(=O)Nc3cccc(C)c3C)nc2s1` the decrease of EGFP signal was 4.4%.
`COc1ccc(N2CCC(N3CCN(C)C(CCO)C3)CC2)cc1` (stereo unspecified) gave a decrease of EGFP signal of 13.5%.
Work on `O=C(NCc1ccccc1)C(c1cccnc1)N(C(=O)c1csnn1)c1ccc(F)cc1` (stereo unspecified) yielded a decrease of EGFP signal of -5.9%.
For `Cc1cc2c(=O)n(CC(=O)NCC(=O)Nc3ccc(C(C)C)cc3)cnc2s1`, the decrease of EGFP signal was 3.7%.
`COC(=O)c1sc(-c2ccc(C(C)(C)C)cc2)cc1NC(=O)/C=C/C(=O)O` was tested, and the decrease of EGFP signal was -12.7%.
With `O=C(O)/C=C/C(=O)NNc1ccc([N+](=O)[O-])cc1` the decrease of EGFP signal was -13%.
`Nc1nc(Nc2ccccc2F)nc(NC2CCCCC2)c1[N+](=O)[O-]` showed a decrease of EGFP signal of -4.1%.
With `COc1ccc(CN2CCN(Cc3ccc(OC)c(OC)c3OC)CC2)cc1` the decrease of EGFP signal was -4.7%.
`C=CCSc1nnc(N2C(=O)C(O)=C(C(=O)c3ccco3)C2c2ccc(F)cc2)s1` (stereo unspecified) gave a decrease of EGFP signal of -15.4%.
`Cc1ccc(CNC(=O)CCC(=O)N2CC(C)Sc3ccccc32)cc1` (stereo unspecified) showed a decrease of EGFP signal of -1.6%.
With `CC(C)CC(O)C1CCN(C(=O)CCc2nnc(-c3ccc4c(c3)OCO4)o2)CC1` (stereo unspecified) the decrease of EGFP signal was -14.9%.
`O=C(c1ccc2nc(N3CCOCC3)sc2c1)N1CCN(c2ccc(Cl)cc2)CC1` was tested, and the decrease of EGFP signal was -11.7%.
`COc1ccc(C(C(=O)NCC2CCCO2)N(C(=O)Cn2nnc3ccccc32)c2ccc(NC(C)=O)cc2)cc1OC` (stereo unspecified) gave a decrease of EGFP signal of -4.9%.
Compound `O=C(c1cc(COc2ccc(F)cc2F)on1)N1CCOCC1` has a decrease of EGFP signal of -0.2%.
Work on `O=C(NCc1ccco1)/C(=C/c1cccc([N+](=O)[O-])c1)NC(=O)c1ccco1` yielded a decrease of EGFP signal of 1%.
`Cc1ccccc1N1CCN(C2CCCN(C(=O)c3ocnc3C)C2)CC1` (stereo unspecified) was tested, and the decrease of EGFP signal was -18.6%.
Compound `COc1cc(/C=N/NC(=O)c2cccnc2)ccc1OC(=O)c1cccc(Br)c1` has a decrease of EGFP signal of -4.4%.
Compound `CS(=O)(=O)N(CC(=O)Nc1ccc(F)cc1)C1CCCCC1` has a decrease of EGFP signal of -0.5%.
With `CC(C)CNC(=O)COC(=O)c1ccccc1OCC(=O)Nc1ccc(Br)cc1` the decrease of EGFP signal was -13.9%.
`Cc1c(C(=O)NCCN(C)C)oc2ccc(S(=O)(=O)N3CCCC3)cc12` gave a decrease of EGFP signal of -12.5%.
Work on `O=C(Nc1ccc(C(=O)O)cc1)/C(=C\c1ccccc1)NC(=O)c1ccc(Br)cc1` yielded a decrease of EGFP signal of -17.7%.
`Cc1c(Cl)c([N+](=O)[O-])nn1CC(=O)NCCCN1CCOCC1` gave a decrease of EGFP signal of 5.3%.
Compound `COc1cc(/C=C2\C(=N)N3N=C(CC(=O)N4CCOCC4)SC3=NC2=O)cc(OC)c1OC` has a decrease of EGFP signal of -17%.
`O=C(NC(=S)Nc1ccc2oc(=O)ccc2c1)c1ccc(-c2cccc(Cl)c2Cl)o1` gave a decrease of EGFP signal of -4.3%.
`CN(C)CCN(Cc1ccccc1)S(=O)(=O)c1csc(C(N)=O)c1` showed a decrease of EGFP signal of 15.1%.
`COC(=O)C1CCCCN1C(=O)c1ccc(OC2CCN(C(C)=O)CC2)c(OC)c1` (stereo unspecified) was tested, and the decrease of EGFP signal was 0.9%.
Compound `O=C(Cc1ccccc1Cl)N1CCOCC1` has a decrease of EGFP signal of -2.9%.
In the case of `Cc1c2cnn(CC(=O)NCCCN3CC(C)CC(C)C3)c(=O)c2c(C)n1Cc1ccc(Cl)cc1` (stereo unspecified), the decrease of EGFP signal is reported as 0.5%.
Work on `CCCC[C@H]1COCCS(=O)(=O)N1Cc1cccc(Cl)c1` yielded a decrease of EGFP signal of -5.5%.
Compound `O=C1COc2ccc(S(=O)(=O)NCCc3ccc(Cl)cc3)cc2N1` has a decrease of EGFP signal of 8.8%.
In the case of `Cc1cc(NC(=O)c2ccco2)c(=O)n(Cc2c(F)cccc2Cl)c1`, the decrease of EGFP signal is reported as -5.8%.
For `Cc1cc(S(=O)(=O)Nc2ccc(C(=O)NCC(c3ccco3)N3CCCC3)cc2)ccc1F` (stereo unspecified), the decrease of EGFP signal was -3%.
Work on `COc1ccc(CCNc2ncnc3c2nnn3Cc2ccccc2)cc1` yielded a decrease of EGFP signal of -4%.
`COc1ccc(Cc2nnc(N/N=C/c3ccccc3O)[nH]c2=O)cc1OC` was tested, and the decrease of EGFP signal was -4%.
In the case of `O=C(NNC1=C(C(=O)C(F)(F)F)CCC1)c1ccncc1`, the decrease of EGFP signal is reported as -15.9%.
For `Cc1ccnc(N2C(=O)c3ccc([N+](=O)[O-])cc3C2=O)c1`, the decrease of EGFP signal was -1.5%.
Work on `COc1ccc2c(C(=O)c3ccc(C)cc3)n(CCC(N)=O)[n+]([O-])c2c1` yielded a decrease of EGFP signal of -5.8%.
Compound `CC(C)C(C(=O)NCc1ccco1)N(CC1CCCO1)C(=O)CNS(=O)(=O)c1ccc(F)cc1` (stereo unspecified) has a decrease of EGFP signal of -1.5%.
`Cc1cccc(NC(=O)NC2(C)CCS(=O)(=O)C2)c1` (stereo unspecified) showed a decrease of EGFP signal of -6.6%.
`O=C(O)C1CCCN1S(=O)(=O)c1ccc(Br)cc1` (stereo unspecified) showed a decrease of EGFP signal of -0.2%.
With `Cc1ccc(C)c(N2CCN(S(=O)(=O)c3c(C)[nH]c(C)c3C(=O)N3CCCC3)CC2)c1` the decrease of EGFP signal was 3.6%.
`O=C(NCc1ccncc1)C1CCCN(S(=O)(=O)c2ccc(Br)cc2)C1` (stereo unspecified) showed a decrease of EGFP signal of -8.8%.
`COc1ccc(NS(=O)(=O)c2cccc3nsnc23)cc1Cl` gave a decrease of EGFP signal of -11.8%.
In the case of `COc1ccc(C(=O)C2CCCN(C(=O)c3cc4nc(C)cc(C)n4n3)C2)cc1F` (stereo unspecified), the decrease of EGFP signal is reported as -9.2%.
Work on `CCn1c(SCC(=O)NC2CC2)nnc1-c1ccccn1` yielded a decrease of EGFP signal of 0.1%.
`Cc1nc2cc(C(F)(F)F)ccc2n1CCNc1nc(-c2cc(Cl)c(N)c(Cl)c2)cs1` was tested, and the decrease of EGFP signal was -2.4%.
For `CSCC[C@H](NC(=O)N1CCn2c1nc1ccccc12)C(=O)NCc1ccc2c(c1)OCO2`, the decrease of EGFP signal was -3.3%.
Work on `CC(C)CCOc1ccc(C(=O)C[N+]2(C)CCOCC2)cc1` yielded a decrease of EGFP signal of -10%.
In the case of `Cc1ccc(C(CNC(=O)Nc2cccc(C)c2)N2CCN(C)CC2)cc1` (stereo unspecified), the decrease of EGFP signal is reported as -22.3%.
In the case of `C=CCNC(=O)c1ccc2c3n(nc2c1)-c1ccc(C)cc1CO3`, the decrease of EGFP signal is reported as -3.3%.
Compound `O=C(O)CCCCCCCCc1cn(CN2C(=O)c3ccccc3C2=O)nn1` has a decrease of EGFP signal of -13.1%.
With `C=CCn1c(C23CC4CC(CC(C4)C2)C3)n[nH]c1=S` the decrease of EGFP signal was -8.9%.
In the case of `Nc1nnc2c(C(F)(F)F)nc3ccccc3n12`, the decrease of EGFP signal is reported as -5.5%.
For `O=C(NCCCn1ccnc1)/C(=C\c1ccccc1F)NC(=O)c1ccccc1`, the decrease of EGFP signal was -21.2%.
In the case of `COc1ccc(C)cc1Nc1n[n+](-c2ccccc2)c(-c2cccc(Cl)c2Cl)s1`, the decrease of EGFP signal is reported as 6.4%.
Work on `CCc1cccc(NC(=S)N(CCN(C)C)C2CCN(C(C)C)CC2)c1` yielded a decrease of EGFP signal of 2.9%.
In the case of `O=C(CNC(=O)c1ccccc1)Oc1ccc([N+](=O)[O-])cc1`, the decrease of EGFP signal is reported as -14%.
With `CC(C)(C)NC(=O)C(c1ccc(Cl)cc1)N(CCO)C(=O)c1snc(C(N)=O)c1N` (stereo unspecified) the decrease of EGFP signal was 2.5%.
For `COc1ccc(C(=O)C2CCCN(S(=O)(=O)c3cccc(C)c3)C2)c(C)c1` (stereo unspecified), the decrease of EGFP signal was -15.7%.
`CCc1ccc(C(=O)NN=C2CCCCCC2)s1` gave a decrease of EGFP signal of -8.5%.
Work on `COc1cc(OC)cc(C(=O)NCCCn2ccnc2)c1` yielded a decrease of EGFP signal of 1.6%.
Compound `COC(c1ccccc1)(c1ccccc1)C(Oc1nc(C)cc(C)n1)C(=O)O` (stereo unspecified) has a decrease of EGFP signal of 0%.
With `CS(=O)(=O)c1ccccc1C(=O)Nc1ccc2sccc2c1` the decrease of EGFP signal was -7.2%.
For `Cc1ccccc1N(C(=O)CNC(=O)c1cccs1)C(C(=O)NC1CCCC1)c1ccncc1` (stereo unspecified), the decrease of EGFP signal was 12.1%.
Work on `COC(=O)Cn1cnc2scc(-c3ccc(C)c(C)c3)c2c1=O` yielded a decrease of EGFP signal of 4.1%.
For `Cc1ccc(-c2nc(CSCC(=O)NC3CCN(Cc4ccccc4)CC3)c(C)o2)cc1`, the decrease of EGFP signal was -10%.
With `COc1ccc(OC)c(CCNC(=O)CCn2ccc3cc(S(=O)(=O)N4CCCC4)ccc32)c1` the decrease of EGFP signal was 1%.
With `COCCCN1C(=O)c2ccc(C(=O)OCC(=O)NCc3ccccc3OC)cc2C1=O` the decrease of EGFP signal was -12.5%.
`Cc1cccc(NC(=O)c2ccc([N+](=O)[O-])o2)c1` gave a decrease of EGFP signal of 1.2%.
In the case of `CCSc1nc(O)c(C(c2cccc(OC)c2)c2c(O)nc(SCC)[nH]c2=O)c(=O)[nH]1`, the decrease of EGFP signal is reported as -4%.
`CCOC(=O)c1c(S(=O)(=O)NCC(=O)Nc2ccc(C)cc2)c(C)n(C)c1C` gave a decrease of EGFP signal of 3.3%.
`CC(C(=O)c1ccc(-c2ccccc2)cc1)[n+]1cccc(Br)c1` (stereo unspecified) showed a decrease of EGFP signal of -9.6%.
`COc1ccccc1CN1CCN(Cc2cc(OC)c(OC)cc2OC)CC1` gave a decrease of EGFP signal of -13.1%.
`COc1ccc(NS(=O)(=O)c2ccc(N3CCN(CCO)CC3)c([N+](=O)[O-])c2)cc1` was tested, and the decrease of EGFP signal was -28.7%.
In the case of `O=C(CN1CCN(S(=O)(=O)c2ccc(Br)cc2)CC1)Nc1ccccc1C(=O)c1ccccc1`, the decrease of EGFP signal is reported as -4.8%.
In the case of `c1ccc(-n2cccc2)c(N2CCCCC2)c1`, the decrease of EGFP signal is reported as -13.4%.
For `Cn1c(SCc2ccc(F)cc2)nnc1-c1ccncc1`, the decrease of EGFP signal was -10.6%.
For `CCCN(CCC)S(=O)(=O)c1ccc(C(=O)N2CC3CCC(CC3)C2)cc1`, the decrease of EGFP signal was -5.7%.
For `CC(=O)N1c2ccc(S(=O)(=O)N3CCCC(C(=O)NCc4ccc(Cl)cc4)C3)cc2CC1C` (stereo unspecified), the decrease of EGFP signal was -5.2%.
Compound `COCCNC(=O)CSc1nc2sccc2c(=O)n1-c1ccccc1` has a decrease of EGFP signal of -15.6%.
